# PubChem BioAssay
# For some assays here: Potency and affinity values are given separately. Activity calls are given as the source filed them.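 The calls were made as follows, unless noted: active = compound raising the membrane signal above positive-control mean plus 3 SD in both repeats, and a primary screen hit; inactive = the rest.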
# Key:
# [1] = system: TRPC4 beta (transient receptor potential cation channel C4), mouse; assay: TRPC4 cation channel opening, retest – cell-based, Fluo4 calcium, HEK293 TRPC4beta/mu-opioid, duplicates, 10 µM, confirmation (AID 2426;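 active = fluorescence ratio normalized to control raised more than 50% in primary screen plus both repeat runs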); conditions: Fluo4 calcium fluorescence, at 10 µM; hits give high values
# [2] = system: transient receptor potential cation channel C4 beta (TRPC4), mouse; assay: TRPC4 cation channel opening, second retest – cell-based, second round, Fluo4, HEK293 TRPC4beta/mu-opioid, 1 µM, confirmation (AID 2461;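 active = primary screen active and over 50% activation in each of two duplicate runs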); conditions: Fluo4 calcium fluorescence, at 1 µM; hits give high values
# [3] = system: TRPC4 (transient receptor potential cation channel C4 beta), mouse; assay: potentiation of DAMGO EC20 TRPC4 response – cell-based, second round, Fluo-4, HEK293 TRPC4beta/mu-opioid, 1 µM, confirmation (AID 2554;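 active = primary screen hit whose fluorescence ratio, in both repeats, exceeds the weak agonist control mean by 3 SD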); conditions: DAMGO EC20, Fluo-4 calcium flux, at 1 µM; hits give high values
# [4] = system: TRPC4 beta (transient receptor potential cation channel C4), mouse; assay: potentiation of DAMGO EC20 TRPC4 response – cell-based, Fluo-4, HEK293 TRPC4beta/mu-opioid, confirmation (AID 2555;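 active = primary screen hit whose calcium fluorescence ratio, in both repeats, exceeds the weak agonist control mean by 3 SD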); conditions: DAMGO EC20, Fluo-4 calcium flux, at 10 µM; hits give high values
# [5] = biological target: Short transient receptor potential channel 4 (Mus musculus) (UniProt Q9QUQ5); assay: blockers of DAMGO-evoked TRPC4 calcium flux – cell-based, Fluo4, HEK293 TRPC4beta/mu-opioid, confirmation (AID 2636;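 active = calcium signal cut by more than 3 SD below the full-agonist control yet still positive, in both repeats and the earlier primary screen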); conditions: at 10 µM; hits give high values
# Chain of Short transient receptor potential channel 4 (Mus musculus) (Q9QUQ5 whole entry, looked up): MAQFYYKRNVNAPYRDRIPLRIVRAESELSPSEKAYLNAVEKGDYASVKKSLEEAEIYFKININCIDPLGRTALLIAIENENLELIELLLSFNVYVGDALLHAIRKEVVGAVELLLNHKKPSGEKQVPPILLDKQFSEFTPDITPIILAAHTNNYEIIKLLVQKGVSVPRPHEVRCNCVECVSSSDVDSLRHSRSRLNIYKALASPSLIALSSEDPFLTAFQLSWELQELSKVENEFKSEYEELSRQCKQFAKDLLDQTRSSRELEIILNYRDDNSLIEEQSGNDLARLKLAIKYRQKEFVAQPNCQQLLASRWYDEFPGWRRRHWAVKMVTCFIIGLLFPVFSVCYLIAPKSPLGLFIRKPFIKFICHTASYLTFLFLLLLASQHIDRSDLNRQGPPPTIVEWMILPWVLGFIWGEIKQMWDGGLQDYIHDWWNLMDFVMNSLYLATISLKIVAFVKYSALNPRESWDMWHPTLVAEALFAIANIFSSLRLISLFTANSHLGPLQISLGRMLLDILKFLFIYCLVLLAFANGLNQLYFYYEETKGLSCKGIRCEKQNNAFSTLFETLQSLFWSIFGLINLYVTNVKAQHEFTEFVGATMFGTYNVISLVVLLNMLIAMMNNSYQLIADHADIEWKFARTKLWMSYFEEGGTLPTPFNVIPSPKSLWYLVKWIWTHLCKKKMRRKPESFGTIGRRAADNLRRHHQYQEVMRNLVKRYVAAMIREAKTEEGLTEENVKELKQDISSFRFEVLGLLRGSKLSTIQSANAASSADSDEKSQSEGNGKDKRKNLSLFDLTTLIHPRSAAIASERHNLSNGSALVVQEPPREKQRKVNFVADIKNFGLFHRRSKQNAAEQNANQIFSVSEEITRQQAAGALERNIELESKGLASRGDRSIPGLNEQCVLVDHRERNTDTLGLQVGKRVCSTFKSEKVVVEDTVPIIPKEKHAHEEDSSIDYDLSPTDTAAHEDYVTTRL
# [6] = biological target: Short transient receptor potential channel 4 (Mus musculus) (UniProt Q9QUQ5); assay: blockers of DAMGO-evoked TRPC4 calcium flux – cell-based, second round, Fluo4, HEK293 TRPC4beta/mu-opioid, 1 µM, confirmation (AID 2637;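 active = calcium signal ratio cut to more than 3 SD under the fully stimulated control mean yet still positive, in both repeats and the primary screen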;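 as to inhibition: percent of integrated ratio relative to wells lacking test compound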); conditions: at 1 µM; hits give high values
# [7] = biological target: Short transient receptor potential channel 4 (Mus musculus) (UniProt Q9QUQ5); assay: calcium entry via TRPC4 opening agents – cell-based, HEK293 TRPC4/mu-opioid, Fluo-4 calcium, dose response (AID 434937;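 active = primary screen activator hit with a dose response curve and TRPC4 channel activation at any tested dose; inactive = no activation, no dose response, or not a primary hit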)
# [8] = biological target: Short transient receptor potential channel 4 (Mus musculus) (UniProt Q9QUQ5); assay: potentiation of DAMGO-evoked TRPC4 calcium signal – cell-based, HEK293 TRPC4/mu-opioid, Fluo-4 calcium, EC20 DAMGO, dose response (AID 434941;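 active = earlier screen potentiator hit that boosts the TRPC4 ion channel at some dose, with a dose response; inactive = no potentiation, no dose response, or not a prior hit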;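 also: calcium entry triggered by an EC20 dose of DAMGO at the co-expressed mu-opioid receptor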)
# [9] = biological target: Short transient receptor potential channel 6 (Mus musculus) (UniProt Q61143); assay: TRPC6 blockade by TRPC4 inhibitor hits – cell-based, HEK293, membrane potential dye, duplicate, selectivity assay for TRPC4 inhibitor project, confirmation (AID 434948;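 active = active in primary screen and both duplicates, each dropping signal beyond three positive-control SD with fluorescence still positive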); conditions: HEK293 TRPC6, membrane potential dye fluorescence, at 10 µM, stimulated with maximal-effect acetylcholine; hits give high values
# Chain of Short transient receptor potential channel 6 (Mus musculus) (Q61143 whole entry, looked up): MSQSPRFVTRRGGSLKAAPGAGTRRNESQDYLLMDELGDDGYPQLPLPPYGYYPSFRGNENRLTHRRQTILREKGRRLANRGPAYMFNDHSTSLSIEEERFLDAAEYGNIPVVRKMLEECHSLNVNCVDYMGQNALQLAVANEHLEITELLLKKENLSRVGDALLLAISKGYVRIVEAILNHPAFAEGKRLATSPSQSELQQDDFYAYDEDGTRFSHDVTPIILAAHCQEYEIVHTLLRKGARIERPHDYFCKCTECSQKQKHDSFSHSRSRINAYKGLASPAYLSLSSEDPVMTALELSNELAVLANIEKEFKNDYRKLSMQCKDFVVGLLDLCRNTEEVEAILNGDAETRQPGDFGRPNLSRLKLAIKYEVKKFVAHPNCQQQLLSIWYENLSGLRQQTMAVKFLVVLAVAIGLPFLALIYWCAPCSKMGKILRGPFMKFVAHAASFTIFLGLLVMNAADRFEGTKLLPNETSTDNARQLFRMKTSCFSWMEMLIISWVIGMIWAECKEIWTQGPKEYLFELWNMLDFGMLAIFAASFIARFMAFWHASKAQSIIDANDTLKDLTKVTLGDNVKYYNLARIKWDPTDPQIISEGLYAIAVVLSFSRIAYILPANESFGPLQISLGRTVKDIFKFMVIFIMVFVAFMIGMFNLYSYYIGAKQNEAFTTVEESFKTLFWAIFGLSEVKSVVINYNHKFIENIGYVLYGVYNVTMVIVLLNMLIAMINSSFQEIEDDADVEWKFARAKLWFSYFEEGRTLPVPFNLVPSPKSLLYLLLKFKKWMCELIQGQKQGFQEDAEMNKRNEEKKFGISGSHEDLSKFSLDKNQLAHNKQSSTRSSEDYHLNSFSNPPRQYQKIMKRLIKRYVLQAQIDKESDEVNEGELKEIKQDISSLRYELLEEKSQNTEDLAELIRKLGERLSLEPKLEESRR
# [10] = biological target: Short transient receptor potential channel 6 (Mus musculus) (UniProt Q61143); assay: TRPC6 opening by TRPC4 activator hits – cell-based, HEK293, membrane potential dye, duplicate, selectivity assay for TRPC4 activator project, confirmation (AID 434950;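 active = membrane potential signal rise above negative control mean plus 3 SD in both duplicates, also active in the earlier TRPC4 screen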); conditions: HEK293 TRPC6, membrane potential fluorescence, at 10 µM; activation: hits give high values; outcome: activation
# [11] = biological target: Short transient receptor potential channel 6 (Mus musculus) (UniProt Q61143); assay: positive modulators of mouse TRPC6 channel – HEK293 cells, membrane potential dye, duplicate, selectivity assay for TRPC4 potentiator project, confirmation (AID 434952); conditions: HEK293 TRPC6, membrane potential dye fluorescence, at 10 µM, maximal acetylcholine added after compound; hits give high values
# [12] = biological target: Short transient receptor potential channel 4 (Mus musculus) (UniProt Q9QUQ5); assay: calcium flux activators in TRPC4/5HT1a cells, counter-screen for TRPC4 activator project, cell-based, second counter screen, HEK293 TRPC4/5HT1a, Fluo-4 (AID 434977;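 active = calcium signal rise above buffer-control mean plus 5 SD in both duplicates, and also a hit in the primary screen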); conditions: Fluo-4 calcium flux, at 10 µM; hits give high values
# [13] = serotonin-gated TRPC4 signal block – cell-based, second counter screen, HEK293 TRPC4/5HT1a, Fluo-4, counter-screen for TRPC4 inhibitor project, confirmation (AID 434978;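 active = primary screen active whose calcium signal fell more than 3 SD beyond the full-serotonin control mean in both duplicate plates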;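 as to outcome: serotonin given first at submaximal then at maximal dose after compound preincubation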); conditions: Fluo-4 calcium flux, at 10 µM, serotonin added to trigger calcium flux; hits give high values
# [14] = system: TRPC4 (mouse), co-expressed with 5HT1a in HEK293; assay: enhancement of serotonin-evoked TRPC4 response – cell-based, second counter screen, HEK293 TRPC4/5HT1a, Fluo-4, counter-screen for TRPC4 potentiator project, confirmation (AID 434979;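 active = signal rise over 3 SD above mean of control wells given weak agonist, in both repeats and first screen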); conditions: Fluo-4 calcium flux, at 10 µM, serotonin added at its EC20 dose; hits give high values
# [15] = nonspecific calcium rise without TRPC4 – cell-based, HEK293 mu-opioid receptor line, counter-screen for TRPC4 activator project, confirmation (AID 449723;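 active = hit in primary screen, with calcium signal over 5 SD above buffer well mean in both duplicates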;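 also: counter screen cells carry the mu-opioid receptor alone and lack TRPC4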); conditions: HEK293 mu-opioid cells, Fluo-4 calcium fluorescence, at 10 µM; hits give high values
# [16] = nonspecific potentiation of DAMGO calcium response – cell-based, HEK293 mu-opioid receptor line, counter-screen for TRPC4 allosteric potentiator project, confirmation (AID 449724;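 active = calcium signal rise more than 3 SD above the low-dose agonist control mean, in both duplicate plates and the primary screen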); conditions: HEK293 mu-opioid receptor cells, Fluo-4 calcium flux, at 10 µM, compound added before EC20 DAMGO stimulus; hits give high values
SMILES,outcome [1],outcome [2],outcome [3],outcome [4],inhibition [5],outcome [6],outcome [7],outcome [8],inhibition [9],outcome [10],outcome [11],outcome [12],inhibition [13],outcome [14],outcome [15],outcome [16],outcome [9],outcome [13],inhibition [6],outcome [5]
Cc1ccc(-n2cccn2)c(CN2CCCC(C(=O)c3ccc4c(c3)OCO4)C2)c1 (centres undefined),inactive,inactive,inactive,inactive,53% (active),inactive,inactive,inactive,28% (active),inactive,inactive,inactive,38% (active),inactive,inactive,inactive,–,–,–,–
NC(=O)c1nsc(C(=O)N(Cc2ccco2)C(C(=O)NCC2CCCO2)c2ccc(F)cc2)c1N (centres undefined),inactive,inactive,inactive,inactive,76% (active),inactive,inactive,inactive,–,inactive,inactive,inactive,–,inactive,inactive,inactive,inactive,inactive,–,–
CCCN1CN(Cc2ccco2)c2nc3ccccc3n2C1,inactive,inactive,inactive,inactive,96% (active),–,inactive,inactive,–,inactive,inactive,inactive,25% (active),inactive,inactive,inactive,inactive,–,53% (active),–
CNc1nc(NCc2ccccc2)c2ccccc2n1,inactive,inactive,inactive,inactive,–,–,inactive,inactive,50.5% (active),inactive,inactive,inactive,26.9% (active),inactive,inactive,inactive,–,–,69% (active),inactive
Cc1[nH]c2ccc(C(=O)OC(C)C(=O)N(C)c3ccccc3)cc2c1C (centres undefined),inactive,inactive,inactive,inactive,–,inactive,inactive,inactive,–,inactive,inactive,inactive,–,inactive,inactive,inactive,inactive,inactive,–,inactive
Cc1ccc(C)c2c(N)c3c(nc12)CCCCC3 (tested in a mixture with another compound),inactive,inactive,inactive,inactive,97% (active),–,inactive,inactive,33.5% (active),inactive,inactive,inactive,8.52% (active),inactive,inactive,inactive,–,–,69% (active),–
OC1(c2ccc(F)cc2)CCN(Cc2ccccc2)C1 (centres undefined),inactive,inactive,inactive,inactive,98% (active),–,inactive,inactive,–,inactive,inactive,inactive,18.4% (active),inactive,inactive,inactive,inactive,–,55% (active),–
O=C(C[N+]1(CC#Cc2ccccc2)CCCCC1)c1ccc(Cl)cc1,inactive,inactive,inactive,inactive,86% (active),inactive,inactive,inactive,–,inactive,inactive,inactive,40.2% (active),inactive,inactive,inactive,inactive,–,–,–
CN(C)c1ccc(NC(=O)CN2C3CCCC2CC(NC(=O)c2ccccc2)C3)cc1 (centres undefined),inactive,inactive,inactive,inactive,71% (active),inactive,inactive,inactive,–,inactive,inactive,inactive,–,inactive,inactive,inactive,inactive,inactive,–,–
Cc1ccc(C(=O)NC(=S)Nc2c(C)ccc3nsnc23)cc1,inactive,inactive,inactive,inactive,86% (active),–,inactive,inactive,–,inactive,inactive,inactive,18.1% (active),inactive,inactive,inactive,inactive,–,45% (active),–
O=C1CN=C(Nc2cccc(C(F)(F)F)c2)N1C1CCCC1,inactive,inactive,inactive,inactive,94% (active),inactive,inactive,inactive,–,inactive,inactive,inactive,26.8% (active),inactive,inactive,inactive,inactive,–,–,–
CSc1nsc(NC(=O)Cc2ccccc2)n1,inactive,inactive,inactive,inactive,93% (active),inactive,inactive,inactive,–,inactive,inactive,inactive,–,inactive,inactive,inactive,inactive,inactive,–,–
CCCCCn1c2c(c(=N)c3ccccc31)CCC2,inactive,inactive,inactive,inactive,96% (active),–,inactive,inactive,1.5% (active),inactive,inactive,inactive,13.9% (active),inactive,inactive,inactive,–,–,75% (active),–
O=C(CCc1ccccc1)Nc1ccnn1C1CCN(C/C=C/c2ccccc2)CC1,inactive,inactive,inactive,inactive,–,inactive,inactive,inactive,–,inactive,inactive,inactive,17.3% (active),inactive,inactive,inactive,inactive,–,–,inactive
